Data taken from the supplement of paper PMC10849652.
The full data set covers some 8,800 targets. This sample favours those with a hit. About 0.5% of all pairs of compound and target were hits. Values without a mark were called inactive.

Columns and labels:
Assay in all cases: log2 fold change, soluble protein after heating vs DMSO (PISA); higher = thermal stabilisation; K562 lysate, 10 uM; active = over 0.2 and 3.5 SD of the protein, either way, in both replicates (recomputed)
vemurafenib = compound: CCCS(=O)(=O)Nc1ccc(F)c(C(=O)c2c[nH]c3ncc(-c4ccc(Cl)cc4)cc23)c1F [vemurafenib]
Outline: (§1)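 K562 pellets were dounce-homogenised in PBS pH 7.4 with 1 mM MgCl2, and the crude extract at 1 mg/mL protein was treated with 10 μM compound for 30 min. Aliquots were heated for 3 min across 48°C-58°C, pooled, and brought to 0.5% NP-40 at 4°C; soluble protein was the supernatant after 21,000xg for 90 min. Soluble protein was quantified by TMTpro 16plex LC-MS/MS with channel sums equalised, and reported as log2 fold change in thermal stability against DMSO controls, with values from duplicates.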

[1] = compound: CCCS(=O)(=O)Nc1ccc(F)c(C(=O)c2c[nH]c3ncc(Cl)cc23)c1F
Outline: as §1

barasertib = compound: CCN(CCCOc1ccc2c(Nc3cc(CC(=O)Nc4cccc(F)c4)[nH]n3)ncnc2c1)CCOP(=O)(O)O [barasertib]
Outline: as §1

[2] = compound: CC[C@@H]1C(=O)N(C)c2cnc(Nc3ccc(C(=O)NC4CCN(C)CC4)cc3OC)nc2N1C1CCCC1
Outline: as §1

volasertib = compound: CC[C@@H]1C(=O)N(C)c2cnc(Nc3ccc(C(=O)N[C@H]4CC[C@H](N5CCN(CC6CC6)CC5)CC4)cc3OC)nc2N1C(C)C [volasertib]
Outline: as §1

[3] = compound: CCn1c(C(=O)N(C2CC2)C2CC2)cc2c3c(ncn3C)c(Nc3cc(C)n(C)n3)nc21
Outline: as §1

[4] = compound: CCn1cc(-c2ccnc3[nH]c(-c4cccc(CN(C)C)c4)cc23)c(-c2ccc(NC(=O)N(C)C)cc2)n1
Outline: as §1

[5] = compound: CN1CCC(CNc2ccc3ncc(-c4cccc(OC(F)(F)F)c4)n3n2)CC1
Outline: as §1

saracatinib = compound: CN1CCN(CCOc2cc(OC3CCOCC3)c3c(Nc4c(Cl)ccc5c4OCO5)ncnc3c2)CC1 [saracatinib]
Outline: as §1

sotrastaurin = compound: CN1CCN(c2nc(C3=C(c4c[nH]c5ccccc45)C(=O)NC3=O)c3ccccc3n2)CC1 [sotrastaurin]
Outline: as §1

UniProt P45877, sequence (P45877 whole entry, looked up): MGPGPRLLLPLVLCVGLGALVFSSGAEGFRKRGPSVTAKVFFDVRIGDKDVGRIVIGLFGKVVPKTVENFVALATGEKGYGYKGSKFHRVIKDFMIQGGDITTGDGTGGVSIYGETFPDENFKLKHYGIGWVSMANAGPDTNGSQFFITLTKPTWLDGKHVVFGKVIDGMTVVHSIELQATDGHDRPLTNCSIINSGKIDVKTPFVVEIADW
UniProt Q05397, sequence (Q05397 whole entry, looked up): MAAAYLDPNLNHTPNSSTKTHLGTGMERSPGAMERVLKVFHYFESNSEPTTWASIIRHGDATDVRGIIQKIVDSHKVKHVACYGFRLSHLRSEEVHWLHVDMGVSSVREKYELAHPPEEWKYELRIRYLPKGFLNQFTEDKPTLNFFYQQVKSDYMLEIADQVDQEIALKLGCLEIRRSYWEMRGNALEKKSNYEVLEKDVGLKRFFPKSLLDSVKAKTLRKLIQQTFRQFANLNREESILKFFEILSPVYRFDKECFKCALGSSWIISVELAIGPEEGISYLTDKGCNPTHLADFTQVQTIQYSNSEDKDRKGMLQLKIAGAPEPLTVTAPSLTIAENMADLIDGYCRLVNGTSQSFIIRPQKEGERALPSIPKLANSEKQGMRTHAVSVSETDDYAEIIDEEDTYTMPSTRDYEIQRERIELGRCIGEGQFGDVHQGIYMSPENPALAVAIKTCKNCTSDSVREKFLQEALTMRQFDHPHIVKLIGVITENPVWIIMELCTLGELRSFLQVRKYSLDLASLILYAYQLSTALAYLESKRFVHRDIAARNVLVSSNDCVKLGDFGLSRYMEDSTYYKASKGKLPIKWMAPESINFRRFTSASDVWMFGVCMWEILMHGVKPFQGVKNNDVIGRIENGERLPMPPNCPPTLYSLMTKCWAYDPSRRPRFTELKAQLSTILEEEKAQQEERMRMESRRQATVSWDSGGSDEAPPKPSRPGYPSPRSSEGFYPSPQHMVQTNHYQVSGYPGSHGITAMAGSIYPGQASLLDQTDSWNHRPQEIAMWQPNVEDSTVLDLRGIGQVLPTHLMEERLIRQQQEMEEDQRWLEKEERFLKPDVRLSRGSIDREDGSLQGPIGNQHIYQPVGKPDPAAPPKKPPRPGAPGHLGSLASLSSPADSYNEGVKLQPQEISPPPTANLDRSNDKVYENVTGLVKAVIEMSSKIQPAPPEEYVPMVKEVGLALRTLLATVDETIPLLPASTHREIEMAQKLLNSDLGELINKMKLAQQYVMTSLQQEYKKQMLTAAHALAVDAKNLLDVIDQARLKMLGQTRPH
UniProt P48736, sequence (P48736 whole entry, looked up): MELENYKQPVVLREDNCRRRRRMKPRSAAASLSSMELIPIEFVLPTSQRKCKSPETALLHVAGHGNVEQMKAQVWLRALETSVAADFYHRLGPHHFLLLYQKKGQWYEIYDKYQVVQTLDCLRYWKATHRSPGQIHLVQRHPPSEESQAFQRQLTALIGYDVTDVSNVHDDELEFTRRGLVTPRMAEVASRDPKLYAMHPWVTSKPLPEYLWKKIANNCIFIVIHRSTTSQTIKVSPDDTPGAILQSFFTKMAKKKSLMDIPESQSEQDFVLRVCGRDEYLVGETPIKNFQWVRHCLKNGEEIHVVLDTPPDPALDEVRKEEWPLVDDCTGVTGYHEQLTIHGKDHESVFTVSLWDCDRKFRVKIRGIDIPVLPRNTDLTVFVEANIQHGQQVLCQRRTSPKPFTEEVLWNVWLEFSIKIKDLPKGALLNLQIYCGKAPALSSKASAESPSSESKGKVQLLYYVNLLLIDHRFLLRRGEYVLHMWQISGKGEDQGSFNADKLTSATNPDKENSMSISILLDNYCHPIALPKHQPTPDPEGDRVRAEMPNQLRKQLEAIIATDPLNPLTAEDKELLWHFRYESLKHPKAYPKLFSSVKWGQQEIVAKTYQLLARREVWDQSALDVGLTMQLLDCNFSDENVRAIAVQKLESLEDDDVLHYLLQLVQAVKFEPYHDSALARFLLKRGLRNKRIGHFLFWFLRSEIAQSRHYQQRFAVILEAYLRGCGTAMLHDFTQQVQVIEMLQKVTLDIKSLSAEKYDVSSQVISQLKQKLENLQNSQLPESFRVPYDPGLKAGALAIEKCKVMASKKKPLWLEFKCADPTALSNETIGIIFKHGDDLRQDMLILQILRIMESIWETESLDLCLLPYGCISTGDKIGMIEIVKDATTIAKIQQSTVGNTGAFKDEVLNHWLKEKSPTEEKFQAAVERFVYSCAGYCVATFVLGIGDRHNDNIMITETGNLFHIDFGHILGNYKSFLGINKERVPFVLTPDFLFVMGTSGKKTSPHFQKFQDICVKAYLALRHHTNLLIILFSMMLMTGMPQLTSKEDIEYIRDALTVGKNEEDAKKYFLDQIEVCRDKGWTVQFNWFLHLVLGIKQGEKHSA
UniProt O15067, sequence (O15067 whole entry, looked up): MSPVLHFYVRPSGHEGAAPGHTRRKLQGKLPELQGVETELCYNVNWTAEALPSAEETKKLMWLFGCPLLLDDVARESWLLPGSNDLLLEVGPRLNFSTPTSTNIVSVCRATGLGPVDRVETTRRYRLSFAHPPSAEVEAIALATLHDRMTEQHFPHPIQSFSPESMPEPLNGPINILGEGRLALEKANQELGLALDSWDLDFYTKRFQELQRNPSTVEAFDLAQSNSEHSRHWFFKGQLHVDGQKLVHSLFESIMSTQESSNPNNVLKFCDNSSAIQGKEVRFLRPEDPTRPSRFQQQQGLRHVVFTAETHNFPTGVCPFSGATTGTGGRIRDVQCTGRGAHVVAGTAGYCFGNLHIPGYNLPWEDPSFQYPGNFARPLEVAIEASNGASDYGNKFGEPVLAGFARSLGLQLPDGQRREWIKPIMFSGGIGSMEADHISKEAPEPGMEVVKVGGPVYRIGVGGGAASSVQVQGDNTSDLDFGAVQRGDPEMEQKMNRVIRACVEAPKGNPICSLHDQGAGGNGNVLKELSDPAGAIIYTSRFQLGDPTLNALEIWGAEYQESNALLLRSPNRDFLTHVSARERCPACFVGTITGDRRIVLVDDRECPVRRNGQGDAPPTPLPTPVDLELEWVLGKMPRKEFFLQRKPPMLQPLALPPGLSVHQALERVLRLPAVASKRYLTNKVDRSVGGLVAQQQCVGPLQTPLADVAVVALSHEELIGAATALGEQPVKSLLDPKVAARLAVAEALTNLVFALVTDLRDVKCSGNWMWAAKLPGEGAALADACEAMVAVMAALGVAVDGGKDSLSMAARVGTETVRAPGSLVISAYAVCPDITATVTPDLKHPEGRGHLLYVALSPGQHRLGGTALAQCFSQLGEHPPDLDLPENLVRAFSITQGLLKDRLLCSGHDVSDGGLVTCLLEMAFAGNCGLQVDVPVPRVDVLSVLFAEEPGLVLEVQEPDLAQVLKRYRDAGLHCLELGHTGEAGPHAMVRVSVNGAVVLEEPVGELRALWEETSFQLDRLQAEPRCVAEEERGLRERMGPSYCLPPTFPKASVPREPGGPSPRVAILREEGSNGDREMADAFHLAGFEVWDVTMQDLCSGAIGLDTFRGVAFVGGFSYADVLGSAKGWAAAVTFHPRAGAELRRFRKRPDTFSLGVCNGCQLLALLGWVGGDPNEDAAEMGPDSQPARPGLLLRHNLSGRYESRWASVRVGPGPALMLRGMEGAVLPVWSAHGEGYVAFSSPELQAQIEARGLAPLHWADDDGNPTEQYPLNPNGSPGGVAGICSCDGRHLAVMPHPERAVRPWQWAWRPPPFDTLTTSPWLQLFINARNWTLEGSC
UniProt Q4G0T1, sequence (Q4G0T1 whole entry, looked up): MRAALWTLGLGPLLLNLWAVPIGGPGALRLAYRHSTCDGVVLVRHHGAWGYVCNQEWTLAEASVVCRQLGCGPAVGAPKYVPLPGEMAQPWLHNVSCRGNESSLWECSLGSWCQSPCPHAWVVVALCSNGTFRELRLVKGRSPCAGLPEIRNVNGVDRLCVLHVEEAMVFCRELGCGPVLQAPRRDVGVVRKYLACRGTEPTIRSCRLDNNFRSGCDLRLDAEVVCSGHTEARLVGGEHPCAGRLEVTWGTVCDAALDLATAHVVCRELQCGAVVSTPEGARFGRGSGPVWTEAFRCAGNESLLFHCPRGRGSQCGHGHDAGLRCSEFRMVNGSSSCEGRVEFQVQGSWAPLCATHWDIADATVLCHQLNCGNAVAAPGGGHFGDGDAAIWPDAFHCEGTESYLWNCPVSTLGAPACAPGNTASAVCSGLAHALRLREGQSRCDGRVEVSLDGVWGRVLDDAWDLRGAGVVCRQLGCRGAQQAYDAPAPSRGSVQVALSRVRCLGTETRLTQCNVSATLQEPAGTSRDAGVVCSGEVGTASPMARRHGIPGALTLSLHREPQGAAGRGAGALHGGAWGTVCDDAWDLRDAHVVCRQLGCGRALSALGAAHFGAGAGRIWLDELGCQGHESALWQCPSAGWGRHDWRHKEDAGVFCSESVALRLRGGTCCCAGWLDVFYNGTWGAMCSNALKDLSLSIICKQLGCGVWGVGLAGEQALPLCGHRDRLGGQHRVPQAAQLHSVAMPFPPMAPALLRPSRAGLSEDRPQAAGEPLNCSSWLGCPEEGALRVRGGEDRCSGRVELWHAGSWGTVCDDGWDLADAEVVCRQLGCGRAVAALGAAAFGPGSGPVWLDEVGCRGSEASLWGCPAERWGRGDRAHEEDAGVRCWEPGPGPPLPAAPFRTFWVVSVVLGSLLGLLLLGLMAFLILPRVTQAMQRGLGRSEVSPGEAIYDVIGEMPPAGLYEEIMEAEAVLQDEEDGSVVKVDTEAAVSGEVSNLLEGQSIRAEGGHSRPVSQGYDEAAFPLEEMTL
UniProt P41247, sequence (P41247 whole entry, looked up): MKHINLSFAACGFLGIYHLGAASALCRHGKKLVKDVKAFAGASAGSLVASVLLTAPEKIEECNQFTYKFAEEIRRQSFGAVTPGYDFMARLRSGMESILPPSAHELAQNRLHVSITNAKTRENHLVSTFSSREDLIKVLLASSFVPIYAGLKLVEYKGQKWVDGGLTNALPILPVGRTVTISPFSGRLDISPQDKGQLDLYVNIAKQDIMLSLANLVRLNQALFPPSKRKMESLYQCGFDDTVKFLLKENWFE

Row | Target | log2 fold change (vemurafenib) | log2 fold change [1] | log2 fold change (barasertib) | log2 fold change [2] | log2 fold change (volasertib) | log2 fold change [3] | log2 fold change [4] | log2 fold change [5] | log2 fold change (saracatinib) | log2 fold change (sotrastaurin)
1 | PDF (UniProt Q9HBH1) | -0.012 | 0.03 | 0.028 | -0.118 | -0.004 | 0.01 | -0.014 | -0.181 | 0.032 | -0.02
2 | PFAS (UniProt O15067) | 0.029 | 0.023 | 0.015 | -0.048 | -0.091 | 0 | -0.023 | 0.001 | -0.013 | -0.015
3 | PTMA (UniProt P06454) | 0.022 | -0.049 | 0.018 | 0.06 | 0.004 | -0.031 | 0.569 (active) | -0.337 (active) | -0.061 | 0.04
4 | PLXNB2 (UniProt O15031) | 0.011 | -0.007 | 0.008 | 0.051 | -0.021 | -0.003 | -0.043 | -0.019 | 0.005 | 0.024
5 | PGLS (UniProt O95336) | -0.033 | -0.027 | 0.067 | -0.055 | 0.027 | 0.036 | 0.051 | -0.114 | 0.039 | 0.006
6 | POLA1 (UniProt P09884) | 0.002 | 0 | 0.042 | 0.021 | -0.012 | 0.03 | -0.009 | -0.016 | -0.003 | 0.004
7 | PRRG1 (UniProt O14668) | – | – | – | – | – | 0.052 | – | – | – | –
8 | NA (UniProt Q4G0T1) | – | – | – | – | – | 0.032 | 0.022 | 0.026 | -0.033 | 0.129
9 | PHKG1 isoform 2 (UniProt Q16816) | -0.197 | -0.037 | – | -0.062 | 0.033 | 0.054 | -0.867 (active) | 0.64 | 0.177 | -0.269
10 | PPP1R11 (UniProt O60927) | – | 0.069 | -0.04 | 0.153 | 0.046 | -0.101 | 0.16 | -0.067 | -0.05 | 0.001
11 | PIP5K1A (UniProt Q99755) | – | 0.029 | 0.108 | – | 0.07 | -0.041 | 0.027 | -0.514 (active) | 0.107 | -0.018
12 | POLR2M (UniProt Q6EEV4) | 0.117 | -0.043 | 0.176 | 0.032 | -0.074 | – | 0.154 | -0.077 | 0.016 | -0.072
13 | POM121C (UniProt A8CG34) | – | -0.037 | 0.201 | – | -0.101 | 0.045 | 0.146 | 0.158 | – | –
14 | PTK2 isoform 2 (UniProt Q05397) | – | -0.101 | 0.05 | -0.076 | -0.387 | – | – | – | -0.063 | –
15 | PCBP2 (UniProt F8W0G4) | 0.121 | – | 0.035 | -0.253 | – | -0.066 | – | – | 0.005 | –
16 | PDIA4, A0A499FI48 | – | – | – | – | – | – | 1.69 (active) | -0.33 | 0.03 | -0.048
17 | PDE4DIP (UniProt E9PS60) | -0.014 | – | – | 0.017 | – | – | -0.942 (active) | 0.153 | 0.067 | 0.137
18 | PPP2R5C isoform 2 (UniProt Q13362) | 0.014 | – | -0.267 | – | – | -0.081 | -0.023 | -0.033 | 0.014 | 0.134
19 | PREP (UniProt H0Y5Y0) | – | 0.019 | – | – | 0.079 | – | 0.678 | -0.144 | – | –
20 | PLXND1 (UniProt Q9Y4D7) | – | – | 0.045 | – | – | -0.214 | – | – | 0.018 | 0.012
21 | PHGDH, A0A286YFE1 | – | 0.158 | 0.364 | – | 0.083 | – | – | – | -0.318 | –
22 | PIK3CD (UniProt O00329) | -0.094 | 0.005 | -0.046 | – | -0.015 | 0.072 | -0.109 | 0.398 | -0.04 | 0.023
23 | PHC1 (UniProt P78364) | 0.042 | – | 0.034 | 0.097 | – | – | – | – | 0.066 | -0.354

Row | Target | log2 fold change (vemurafenib) | log2 fold change [1] | log2 fold change (barasertib) | log2 fold change [2] | log2 fold change (volasertib) | log2 fold change [3] | log2 fold change [4] | log2 fold change [5] | log2 fold change (saracatinib) | log2 fold change (sotrastaurin)
24 | PLK1 (UniProt P53350) | 0.053 | -0.009 | 0.003 | – | -0.009 | 0.014 | 0.165 | -0.279 | 0.021 | -0.335 (active)
25 | PPME1 (UniProt Q9Y570) | – | -0.042 | 0.026 | 0.104 | -0.012 | – | – | – | -0.043 | –
26 | PIM1 isoform 2 (UniProt P11309) | -0.061 | – | 0.139 | 0.002 | – | 0.073 | -0.068 | 1.46 (active) | 0 | 0.593 (active)
27 | PHOSPHO2 (UniProt C9JD35) | – | – | – | -0.432 | – | – | – | – | – | -0.027
28 | PTMA isoform 2 (UniProt P06454) | – | – | -0.09 | – | – | – | – | – | – | –
29 | PRR4 (UniProt Q16378) | 0.367 | 0.038 | – | -0.21 | -0.046 | -0.005 | 0.358 | -1.21 (active) | – | –
30 | PEX2 (UniProt P28328) | 0.079 | -0.047 | 0.174 | – | 0.024 | 0.052 | 0.011 | 0.024 | -0.086 | 0.036
31 | PECR (UniProt Q9BY49) | – | – | – | 0.023 | – | – | – | – | – | –
32 | PYGO2 (UniProt Q9BRQ0) | – | – | 0.036 | -0.106 | – | 0 | -0.044 | 0.042 | 0.07 | -0.022
33 | PRADC1 (UniProt Q9BSG0) | – | 0.011 | -0.509 (active) | – | 0.074 | -0.05 | 0.057 | 0.101 | 0.054 | -0.015
34 | PFN1 (UniProt I3L3D5) | – | -0.142 | 0.241 | -0.01 | -0.107 | -0.067 | 0.924 (active) | -0.135 | – | –
35 | PCBP2 (UniProt F8VRH0) | – | -0.035 | – | – | -0.058 | -0.138 | -0.033 | -0.047 | – | -0.066
36 | PMS1 (UniProt P54277) | 0.037 | – | 0.193 | 0.019 | – | -0.028 | -0.01 | -0.051 | 0.016 | -0.002
37 | PFN3 (UniProt P60673) | 0.059 | 0 | – | 0.112 | 0.056 | – | -0.706 (active) | 0.109 | – | 0.042
38 | POLR2F (UniProt U3KPV3) | – | – | – | 0.13 | – | – | – | – | -0.051 | –
39 | PCLAF (UniProt Q15004) | -0.016 | – | -0.068 | 0.057 | – | -0.033 | -0.067 | 0.121 | -0.013 | 0.011
40 | PIAS2 (UniProt O75928) | -0.263 | – | – | -0.026 | – | 0.003 | – | – | 0.044 | -0.033
41 | PPIC (UniProt P45877) | -0.009 | – | 0.203 | – | – | 0.078 | -0.112 | 0.124 | -0.004 | -0.453 (active)
42 | PIK3CG (UniProt P48736) | 0.028 | – | 0.046 | 0.004 | – | 0.006 | -0.276 (active) | 0.289 (active) | 0.028 | 0.051
43 | PNPLA4 (UniProt P41247) | 0.098 | – | – | 0.002 | – | -0.111 | 0.165 | 0.414 | 0.009 | -0.013
44 | PRIMPOL (UniProt Q96LW4) | -0.02 | – | -0.083 | -0.095 | – | 0.011 | – | – | 0.014 | 0.089
45 | PRG4 (UniProt Q92954) | – | -0.038 | 0.332 | – | 0.054 | -0.03 | -0.179 | 0.229 | 0.009 | -0.02
